Screen size: about 2,100 compounds; about 320 (15%) were called active. Inconclusive results (about 52%) are left out. Calls follow the shape of the dose curve; as a rule, active = well fitted cell-killing curve with a large enough effect; inconclusive = small, poorly fitted or top-dose-only effect, or effect the other way; inactive = flat fitted curve, though single readings scatter. This is one part of the list. Entries that show only a call come without a potency.
Potency is read from the fitted curve at half-maximal effect.

The assay is described as follows: Viability Counterscreen for CMV-Luciferase Assay of Inhibitors of ATXN expression. Also: nearly all actives have a fitted effect of over 55% in size. Conditions: HEK-293 CMV-luciferase cells viability, protease fluorescence, 24 h. In short, it runs like this: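 Fluorescence from cleaved Gly-Phe-AFC (25 uM final, 30 min, ex 405/em 540 nm) reported viability, and the luciferase signal of the same CMV-reporter HEK-293 wells was read 5 min after SteadyGlo addition. Dosing lasted 24 hr.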
As to `N#Cc1nc(COc2ccc(-c3ccccc3)cc2)oc1NCc1cccnc1`, the Potency entry is “inactive”.

Consider `O=C(NCC(=O)N1CC(O)CC1C(=O)N1CCCC1C(=O)OCc1ccccc1)OCc1ccccc1` (configuration not stated), for which the Potency entry was “inactive”.

As for `Cc1ccccc1C(=O)N/N=C/c1ccc([N+](=O)[O-])s1`, the Potency was 22.4 µM (active).

In the case of `CN(C)CCCN(C(=O)c1ccc(S(=O)(=O)N2CCCCCC2)cc1)c1nc2ccc(Br)cc2s1`, the Potency result is “inactive”.

Turning to `O=C(N/N=C/c1cc([N+](=O)[O-])ccc1O)c1c[nH]c2ccccc12`, the Potency was 28.2 µM (active).

Turning to `CCCCC(=O)N(C)c1c(CC)nc2c(OCc3ccc(Cl)cc3Cl)cccn12`, the Potency entry is “inactive”.

As for `COc1cc(-c2nnc(SCC(=O)N(Cc3ccccc3)C(C)(C)C)o2)cc(OC)c1OC`, the Potency result is “inactive”.

For `Cc1ccc2nc(N(CCCN(C)C)C(=O)c3ccc(S(=O)(=O)N4CCCCCC4)cc3)sc2c1`, the Potency result is “inactive”.

For the compound `OC(CNCCc1ccccc1)COc1ccc(OCC(O)CNCCc2ccccc2)cc1` (configuration not stated), the Potency was 28.2 µM (active).

With `CC(C)CC(=O)NC(=S)NNC(=O)c1ccc(NC(=O)C2CCCCC2)cc1`, the Potency result was “inactive”.

As to `COc1ccc(Br)cc1C(=O)Nc1ccccc1N1CCN(C(=O)c2ccccc2)CC1`, the Potency entry was “inactive”.

For `O=C(N/N=C1\CCCc2c1[nH]c1ccc(Cl)cc21)c1ccncc1`, the Potency result is “inactive”.

On to `Cc1cc(OCc2nc(N)nc(N)c2-c2ccc(Cl)c(Cl)c2)ccc1[N+](=O)[O-]`, for which the Potency entry was “inactive”.

Regarding `COc1cc2c(O)c3c(c(-c4ccc5c(c4)OCO5)c2cc1OC)C(=O)OC3`, the Potency entry was “inactive”.

As to `Fc1ccc(Nc2nnc(C(F)(F)F)s2)cc1Cl`, the Potency was 28.2 µM (active).

With `CC(SC(C)C(=O)NN=Cc1cccc(Cl)c1)C(=O)NN=Cc1cccc(Cl)c1` (configuration not stated), the Potency entry was “inactive”.

In the case of `Cc1nc2ccccc2n1-c1nc(-c2ccco2)cc(C(F)(F)F)n1`, the Potency was 10 µM (active).

`CCCCCC(=O)N/N=C(\C)c1ccccn1`: the Potency entry was “inactive”.

On to `CCN(CC)c1nc(-c2ccccn2)nc(-c2ccccc2)c1C#N`, for which the Potency is 5.62 µM (active).

In the case of `NC(=O)CC(NC(=O)Cc1ccc(Br)cc1)c1ccc(NC2CCCC2)c([N+](=O)[O-])c1` (configuration not stated), the Potency is 3.16 µM (active).

For the compound `Cc1cccc(N=C2NN=C(c3c(C)[nH]c4ccccc34)CS2)c1`, the Potency is 25.1 µM (active).

On to `COC(=O)c1c(NC(=O)/C=C/C(=O)O)sc(C)c1-c1ccc(C(C)C)cc1`, for which the Potency is 20 µM (active).

Turning to `Cc1cc(C)c2nc(NNC(=O)c3ccc(S(=O)(=O)N4CC(C)CC(C)C4)cc3)sc2c1` (configuration not stated), the Potency entry was “inactive”.

As to `Cc1[nH]n(-c2cccc3ccccc23)c(=O)c1/C=N/NC(=O)c1cccc([N+](=O)[O-])c1`, the Potency was 11.2 µM (active).

On to `Cc1c(C(=O)Nc2nccs2)sc2nc(-c3cccs3)cc(C(F)(F)F)c12`, for which the Potency result is “inactive”.

As for `Oc1ccc(C[C@@H]2CNCCN2CCc2cc(C(F)(F)F)cc(C(F)(F)F)c2)cc1`, the Potency result is “inactive”.

Turning to `COc1ccc2c(Cl)c(C(=O)NN)sc2c1`, the Potency entry is “inactive”.

On to `O=C(Nc1cccc(Br)c1)c1ccc(Cl)c(S(=O)(=O)N2CCOCC2)c1`, for which the Potency entry was “inactive”.

On to `CCc1ccc(OCC(=O)N/N=C(\C)c2ccc(O)cc2O)cc1`, for which the Potency entry is “inactive”.

In the case of `CC1(C)c2[nH]c3ccccc3c2C[C@H]2C(=O)N(Cc3ccccc3F)C(=O)N21`, the Potency entry is “inactive”.

For the compound `COc1ccc(C(=O)Cn2c(C(=O)/C=C/c3ccccc3)nc3ccccc32)cc1`, the Potency was 3.16 µM (active).

Turning to `O=C(Cc1coc2cc3c(cc12)CCC3)OCC(=O)N1CCCC1=O`, the Potency entry was “inactive”.

On to `Cn1nc(C(=O)N2CCN(c3ccc(Cl)cc3)CC2)c2c1-c1ccccc1S(=O)(=O)C2`, for which the Potency result is “inactive”.

Turning to `Cc1cc(SCC(=O)N/N=C/c2ccc(O)cc2O)nc2ccccc12`, the Potency was 12.6 µM (active).

Turning to `Cc1nc(SCc2ccc(C(=O)O)cc2)nc2c1CCCC2`, the Potency entry was “inactive”.

On to `Cc1nc(-c2c(C(F)(F)F)noc2-c2ccc(O)cc2O)cs1`, for which the Potency result was “inactive”.

As to `Cc1nn(-c2ccccc2)c(N2CCCC2)c1/C=N/NC(=O)c1cc2ccccc2cc1O`, the Potency result was “inactive”.

For the compound `CCCCC(=O)NC(c1ccco1)c1cc(Cl)c2cccnc2c1O` (configuration not stated), the Potency entry is “inactive”.

On to `CCC(=O)NC(c1ccco1)c1cc(Cl)c2cccnc2c1O` (configuration not stated), for which the Potency entry was “inactive”.

Regarding `Cc1c(OCC(=O)NC2CC(C)(C)NC(C)(C)C2)ccc2c1oc(=O)c1ccccc12`, the Potency entry is “inactive”.

With `Cc1ccc(C)c(OCCCC(=O)Nc2nccs2)c1`, the Potency entry is “inactive”.

As for `NS(=O)(=O)c1ccc(Sc2nc3ccccc3s2)c([N+](=O)[O-])c1`, the Potency entry was “inactive”.

Consider `OC(c1ccc(Cl)cc1)c1ncc(-c2cccc(C(F)(F)F)c2)[nH]1` (configuration not stated), for which the Potency entry is “inactive”.

As to `c1ccc(CNc2nc(-c3ccccn3)nc3ccccc23)cc1`, the Potency is 7.94 µM (active).

As to `Cc1ccc(-c2cc(C(=O)NCCCN3CCOCC3)no2)cc1`, the Potency entry was “inactive”.

Turning to `C/C(=N\NC(=O)c1cc(C2CC2)nc2ccccc12)c1ccc(O)cc1O`, the Potency entry was “inactive”.

Consider `COc1cccc(OCC(=O)Nc2cc(Cl)ccc2Oc2ccccc2)c1`, for which the Potency result is “inactive”.

For the compound `CN(CC(=O)Nc1ccc(Cl)c(C(F)(F)F)c1)C(=O)c1cccnc1Sc1ccccc1`, the Potency entry was “inactive”.

`CCOC(=O)N1CCN(Cc2cc(Cl)c3cccnc3c2O)CC1`: the Potency entry is “inactive”.

For the compound `CC1CCN(Cc2c(C(=O)N/N=C/c3cc(Cl)ccc3O)nnn2-c2nonc2N)CC1`, the Potency entry was “inactive”.

Consider `C/C(=N\N=C(N)N)c1ccc(Cl)cc1Cl`, for which the Potency result was “inactive”.

Consider `O=c1c2c(nc3c(-c4cccc(Br)c4)c[nH]n13)CCCC2`, for which the Potency was 10 µM (active).

As for `Cc1cccc(N2CCN(C(=O)CNC(=O)Cc3ccccc3)CC2)c1C`, the Potency entry was “inactive”.

As to `COc1ccc(N(CC(=O)N2CCN(c3ccc(Cl)cc3)CC2)S(=O)(=O)c2c(C)n[nH]c2C)cc1`, the Potency entry was “inactive”.

In the case of `COc1ccccc1Cc1c(-c2ccco2)nc2c(C)cc(Br)cn12`, the Potency is 8.91 µM (active).

Take `O=C(N/N=C/c1cc(Br)cc(Br)c1O)c1cccc(N2CCCC2=O)c1`: the Potency result is “inactive”.

As for `CCN(CC(=O)Nc1cccc(OC)c1)CC(=O)Nc1ccc(Br)c(C)c1`, the Potency was 17.8 µM (active).

Take `CC(Sc1ccc(Cl)cc1)C(=O)NNC(=O)c1ccccc1O` (configuration not stated): the Potency result was “inactive”.

Regarding `O=C(NCC1CCCO1)c1cccc(Oc2ccc([N+](=O)[O-])cc2Cl)c1` (configuration not stated), the Potency entry is “inactive”.

As to `Cc1ccc(S(=O)(=O)c2nc(S(C)(=O)=O)sc2N2CCCCC2C)cc1` (configuration not stated), the Potency result was “inactive”.

Consider `COC1=C(C)C(O)=C(C(=O)/C=C/c2ccccc2)C(=O)C1(C)C`, for which the Potency result is “inactive”.

`O=[N+]([O-])c1ccc(/C=N/N=C/c2ccc([N+](=O)[O-])o2)o1`: the Potency is 4.47 µM (active).

As to `COc1cc(/C=N/Nc2ccc(Cl)c(C(=O)O)c2)ccc1OC(=O)c1ccco1`, the Potency entry was “inactive”.

Regarding `Cc1ccc(S(=O)(=O)c2nc(NCc3ccc4c(c3)OCO4)sc2Cl)cc1`, the Potency entry was “inactive”.

For the compound `O=C(CCCOc1ccc(Cl)cc1Cl)N/N=C/c1ccccc1O`, the Potency was 3.98 µM (active).

As for `CSc1sc(C(=O)NN)c2c1C1(CCC2)SCCS1`, the Potency result was “inactive”.

Consider `NC1=NC[C@H](Cc2ccccc2)N1CCCCC1CCCCC1`, for which the Potency result is “inactive”.

As to `CN1CCN(CC#CCn2c3ccccc3c3ccccc32)CC1`, the Potency entry is “inactive”.

Regarding `CCCOc1ccc(C(=O)NC(=S)NNC(=O)c2c(-c3ccccc3)noc2C)cc1`, the Potency entry was “inactive”.

Turning to `COCCCn1c(-c2ccc(S(=O)(=O)N3CCOCC3)cc2)csc1=Nc1ccccc1`, the Potency entry is “inactive”.

Regarding `CCOc1ccc(S(=O)(=O)NCCC(=O)N2CC=C(c3ccccc3)CC2)cc1`, the Potency result was “inactive”.

With `O=C(Nc1nonc1-c1ccc(Cl)cc1)c1ccccc1`, the Potency entry was “inactive”.

As to `O=C(N/N=C\c1cc(Br)ccc1O)c1ccc(S(=O)(=O)N2CCCCC2)cc1`, the Potency result is “inactive”.

For the compound `CCOC(=O)N1CCN(c2ccnc3cc(Cl)ccc23)CC1`, the Potency entry is “inactive”.

As for `O=C1/C(=C/c2ccncc2)CCC/C1=C\c1ccncc1`, the Potency was 5.62 µM (active).

With `COc1ccc(NC(=O)N2CCN(c3nc(-c4cccc(OC)c4)cs3)CC2)cc1`, the Potency entry was “inactive”.

Take `Cn1c2c(c(=O)[nH]c1=O)C(c1cccc(O)c1)C1=C(N2)c2ccccc2C1=O` (configuration not stated): the Potency was 11.2 µM (active).

In the case of `C/C(=N\NC(=O)C12CCC(C)(C(=O)O1)C2(C)C)c1ccccc1O` (configuration not stated), the Potency result is “inactive”.

On to `c1ccc(-c2cc3c(N4CCN(c5ccccc5)CC4)ncnc3s2)cc1`, for which the Potency entry was “inactive”.

Regarding `Nc1ccc(Oc2ccccc2-c2ccccc2)cc1`, the Potency result was “inactive”.

As to `CCOC(=O)c1cnc(-n2nc(C)cc2C)nc1NNc1cc(C)nc(-c2ccccc2)n1`, the Potency was 8.91 µM (active).

As to `Cc1ccc(C(=O)N(CCCN(C)C)c2nc3ccc(Cl)cc3s2)cc1C`, the Potency was 22.4 µM (active).

Regarding `CC[n+]1c(/C=C/c2c[nH]c3ccccc23)ccc2cc(C)ccc21`, the Potency was 12.6 µM (active).

For `O=C(c1c(F)cccc1F)N1CCCC(c2nc(-c3ccc(Cl)cc3)no2)C1` (configuration not stated), the Potency entry was “inactive”.

On to `Cc1cc(OCC(=O)Nc2ccc(Br)cc2)cc2c1C(=O)CC(C)(C)O2`, for which the Potency entry was “inactive”.

In the case of `COc1ccc2c(c1)[nH]c1c(=O)n(/N=C/C3C(C)C=C(C)CC3C)c(=O)[nH]c12` (configuration not stated), the Potency is 20 µM (active).

On to `COc1cc2cc(C(=O)NC(C)c3cccc4ccccc34)c(N)nc2cc1OC` (configuration not stated), for which the Potency result is “inactive”.

For the compound `O=C(C1CCC(CNS(=O)(=O)c2cccc3nsnc23)CC1)N1CC=C(c2ccccc2)CC1` (configuration not stated), the Potency result is “inactive”.

Consider `CN(C)CCNc1cccc2sc3ccc(O)cc3c(=O)c12`, for which the Potency is 12.6 µM (active).

Consider `Cc1onc(-c2ccccc2)c1C(=O)N/N=C/c1c[nH]c2ccccc12`, for which the Potency result is “inactive”.

`Cc1cc(C)c(C(O)c2ncc(-c3cccc4ccccc34)[nH]2)c(C)c1` (configuration not stated): the Potency entry is “inactive”.

With `CC(C)(C)c1ccc(OCCCC(=O)NNC(=O)c2ccccc2O)cc1`, the Potency was 25.1 µM (active).

Regarding `Cc1ccc(C(=O)N2CCN(c3ccc(NC(=S)NC(=O)c4cccs4)cc3)CC2)cc1`, the Potency entry is “inactive”.

Consider `CCN(CC)CCNC(=O)c1ccc(NC(=O)c2ccccc2-c2ccc(C(F)(F)F)cc2)cc1`, for which the Potency result was “inactive”.

On to `Cn1c(SCC(=O)Nc2cc(Cl)cc(Cl)c2)nnc1-c1ccc2nonc2c1`, for which the Potency entry is “inactive”.

`O=C(N/N=C/c1cc(Cl)ccc1O)c1ccccc1Br`: the Potency result was “inactive”.

On to `NNc1ncnc2scc(-c3ccc(Cl)cc3)c12`, for which the Potency entry is “inactive”.
